Experimental data as given in PubChem BioAssay AID485364 (National Center for Advancing Translational Sciences (NCATS), 2010).
The whole screen tested about 360,000 compounds, of which about 11,000 (3.1%) were called active. Inconclusive results (about 4%) are left out. The sample holds actives, similar compounds and a random draw of the others, so the mix is not that of the screen. Calls come from the whole dose curve; as a rule, active = well fitted inhibition curve with a large enough effect; inconclusive = small, poorly fitted or top-dose-only effect; inactive = no such curve, though single readings can be large or run the other way.

Molecular target: Schistosoma mansoni thioredoxin glutathione reductase (TGR) (UniProt Q962Y6)
Assay: qHTS Assay for the Inhibitors of Schistosoma Mansoni Peroxiredoxins; note: nearly all actives have a fitted effect of over 60% in size
Details: purified TGR, DTNB reduction, TNB absorbance 405 nm; series mostly up to 114 µM; activity change, negative = inhibition: at the top concentration
Excerpt: Schistosomiasis is a major neglected tropical disease that currently affects over 200 million. It is caused by different species of flatworms, such as Schistosoma mansoni. Over the last century, drugs to treat the disease have evolved from potassium antimonyl tartrate, artemisinin, oxamniquine, to praziquantel, with praziquantel remaining the universally-used single drug of choice over the past three decades. However, transmission rates have changed little with praziquantel, and there is evidence for the development of drug resistant parasites. Because there is currently no suitable alternative therapy available, there is an urgent need to identify new targets and drugs for schistosomiasis treatment. Thioredoxin glutathione reductase (TGR), one uniquely positioned S. mansoni enzyme, has been identified as a major component of the worms' distinct and compressed antioxidant "firewall". TGR is a multifunctional enzyme that catalyzes the interconversion between reduced and oxidized forms of both glutathione (GSH) and thioredoxins, thus making it an attractive new antiparasitic target. Recently, a quantitative high-throughput screen of the NIH Molecular Libraries Small Molecule Repository (MLSMR, ~71K at the time of the screen in 2007) was performed using an assay that targeted both TGR and peroxiredoxin2 (Prx2, an H2O2-reducing enzymatic component of the S. mansoni redox "firewall") by following the decrease of NADPH fluorescence. […] Additional mechanistic link between exogenous NO donation and parasitic injury for the oxadiazole-2-oxide class of compounds was also expanded and better defined. Although the screen addressed both TGR and Prx2, the assay required post-screen target deconvolution for further characterization of the actives. In addition, the fluorescence assay was also subject to fluorescence interference from compound library members. We have developed a 1536-well-based kinetic HTS assay to address TGR alone. The assay followed the reduction of 5, 5'-dithiobis (2-nitrobenzoic acid) (DTNB) (Ellman's reagent) by NADPH and measured the increase in absorbance at 412 nm of the reaction product, TNB. […] This assay format can be used to screen the current MLSMR collection (with >300K compounds available) to find novel TGR inhibitors. Furoxan is a good choice to serve as a positive control in the primary HTS assay.
Three microliters of reagents (100 uM NADPH and 20 nM TGR or 100 uM NADPH as no-enzyme control) were dispensed into 1,536-well black clear-bottomed plates. Compounds (23 nL) were transferred via Kalypsys pin tool equipped with 1536-pin array (10 nL slotted pins, V&P Scientific, San Diego, CA). The plates were then be incubated for 15 min at room temperature, and 1 uL aliquot of 500 uM NADPH were added, immediately followed by a 1 uL aliquot of 15 mM DTNB to start the reaction. The plate was transferred to a ViewLux high-throughput CCD imager (Perkin-Elmer, Wellesley, MA) where kinetic measurements of the TNB absorbance were acquired using a 405 excitation filter. Throughout the screen, reagent bottles and all liquid lines were made light-tight to minimize reagent degradation. All screening operations were performed on a fully integrated robotic system (Kalypsys, San Diego, CA) containing one RX-130 and two RX-90 anthropomorphic robotic arms (Staubli, Duncan, SC). Library plates were screened starting from the lowest and proceeding to the highest concentration, and a "double-dipping" step of the highest concentration was required to access higher concentrations of compounds. Vehicle-only plates, with DMSO being pin-transferred to the entire column 5-48 compound area, were inserted uniformly at the beginning and the end of each library in order to monitor for and record any shifts in the background, which can be affected by reagent dispensers or loss in enzyme activity overtime. […]
% is set by controls: 0 for no effect and ±100 for the full control effect; potency is the fitted concentration of half-maximal effect.

| Structure (SMILES) | activity change, negative = inhibition | Potency |
| --- | --- | --- |
| Cc1ccc(NC2=C(c3ccc(C(F)(F)F)cc3)C(=O)c3ccccc32)cc1F | 1.74% (inactive) | – |
| O=C(NC(=S)Nc1cccc(-c2ccc(CO)o2)c1)c1cccs1 | – | 20 µM (active) |
| O=C(Cn1ncn2nc(-c3cccs3)cc2c1=O)NCc1cccc(Br)c1 | -14.1% (inactive) | – |
| CC(=O)c1cc(-c2ccccc2)[nH]c1N1CCCC1 | – | 50.1 µM (active) |
| Cc1ccc(-c2nn3c(=O)cc(CN4CCN(C(=O)Nc5cccc(C(F)(F)F)c5)CC4)nc3s2)cc1 | 8.52% (inactive) | – |
| O=S(=O)(NCCCN1CCOCC1)c1ccc(F)c(Cl)c1 | -19.4% (inactive) | – |
| Cn1c(SCc2c(F)cccc2Cl)nnc1-c1cnccn1 | -5.1% (inactive) | – |
| Cc1ccc(NC(=O)O/N=C/c2cccc([N+](=O)[O-])c2)cc1 | 0.0354% (inactive) | – |
| CC(=O)N1CCN(CCN=CC2=C(O)CC(C)(C)CC2=O)CC1 | – | 28.2 µM (active) |
| COc1ccc(OC)c(NC(=O)CSC2=Nc3ccccc3C3=NC(CC(=O)NCCc4ccccc4)C(=O)N23)c1 (stereo not given) | -2.58% (inactive) | – |
| CC1CCN(C(=O)COC(=O)CCC(=O)c2cccs2)CC1 | -0.877% (inactive) | – |
| O=C(NCc1ccc(Cl)c(Cl)c1)c1cccnc1 | 10% (inactive) | – |
| O=c1oc(-c2ccco2)nc2sc3c(c12)CCCCC3 | 0.263% [at 57.1 µM] (inactive) | – |
| CCOC(=O)/C=C/C(=O)OCC(=O)NC(c1ccccc1)c1ccccc1 | – | 15.8 µM (active) |
| CCOC(=O)c1ccc(NC(=O)CCn2cnnn2)cc1 | – | 89.1 µM (active) |
| COc1ccc(NC(=O)COc2ccc(C(=O)OCC(=O)N(C)C3CCS(=O)(=O)C3)cc2OC)cc1 (stereo not given) | -3.82% (inactive) | – |
| COc1ccc2oc(=N)c(C(=O)Nc3ccc(Br)cc3)cc2c1 | 3.72% (inactive) | – |
| CCCS(=O)(=O)c1ncc(Cl)c(C(=O)Nc2scc(-c3ccccc3)c2C(=O)OCC)n1 | – | 2 µM (active) |
| COc1ccc(C=C(C#N)C#N)c(CSc2ccccn2)c1 | – | 1 µM (active) |
| Cn1c(=O)n(Cc2c(F)cccc2Cl)c(=O)c2c1nc1n2CCN1c1ccc(F)cc1 | 12.7% (inactive) | – |
| O=S(=O)(c1ccc(Br)cc1)c1nc(-c2ccccc2)oc1N1CCOCC1 | -40.2% (inactive) | – |
| COc1cc(C2C3C(=O)N(c4ccccc4)C(=O)C3ON2c2ccccc2)ccc1O (stereo not given) | -32.2% (inactive) | – |
| COc1ccc(N2C(=O)CC(SC(C)C)C2=O)cc1 (stereo not given) | -11.8% (inactive) | – |
| O=C(O)C1=C[C@H](c2cccs2)C[C@H](OCCCCO)O1 | – | 39.8 µM (active) |
| CCOc1ccc(NC(=O)CN(Cc2ccccc2)S(=O)(=O)c2ccc(Cl)cc2)cc1 | -0.203% (inactive) | – |

| Structure (SMILES) | activity change, negative = inhibition | Potency |
| --- | --- | --- |
| COc1ccc2c(CNCCc3ccccc3C)c(C(=O)O)n(Cc3ccccc3C)c2c1 | -2.09% (inactive) | – |
| Cc1nc2ccn(Cc3cccs3)c(=O)c2cc1C(=O)NCc1ccc(Cl)cc1 | -4.6% (inactive) | – |
| Cc1c(-c2ccccc2)cn2c1-c1ccc(C)n1CC2 | – | 35.5 µM (active) |
| CC1=C(C(N)=O)C(c2ccc3c(c2)OCO3)n2nc(-c3cccc(C)c3)nc2N1 (stereo not given) | – | 0.251 µM (active) |
| COc1ccccc1OCC(=O)OCc1cc(-c2ccco2)on1 | – | 56.2 µM (active) |
| Cc1ccc(-c2nnc(Nc3cccc(Br)c3)c3ccccc23)cc1S(=O)(=O)NCC1CCCO1 (stereo not given) | -1.37% (inactive) | – |
| CC(=O)OC1=C(C(C)=O)N(Cc2ccccc2)S(=O)(=O)c2ccccc21 | -20.4% (inactive) | – |
| COc1ccc(NC(=O)C2CCN(c3ccc(Sc4ccc(C)cc4)nn3)CC2)c(OC)c1 | -1.89% (inactive) | – |
| CCc1nn(CC(=O)NCC(C)c2ccccc2)c(=O)c2cc3occc3n12 (stereo not given) | -3.19% (inactive) | – |
| CCCCn1c(SCC(=O)N2CCCC2=O)nc2cc(S(N)(=O)=O)ccc21 | -10.3% (inactive) | – |
| O=c1c2cccnc2n(Cc2cccc(F)c2)c(=O)n1Cc1ccccc1Cl | 1.91% (inactive) | – |
| COc1ccc(Cl)cc1S(=O)(=O)N1CCC(c2ccncc2)CC1 | -0.887% (inactive) | – |
| Cc1ccc(-c2nnc(SCC(=O)NCc3ccccc3)nc2-c2ccc(C)cc2)cc1 | 0.946% (inactive) | – |
| Cc1nc2sc(C)c(C)n2c(=O)c1S(=O)(=O)NCCc1ccc(Cl)cc1 | 0.289% (inactive) | – |
| CCN1C(=O)[C@@H]2[C@@H](c3ccc(-c4ccccc4)cc3)N3CCCC[C@@]3(C(=O)OC)[C@@H]2C1=O | – | 35.5 µM (active) |
| COc1ccc(-c2nc(CN3CCN(c4ncccn4)CC3)c(C)o2)cc1C | 0.814% (inactive) | – |
| COc1ccccc1C(CNC(=O)c1cccc(NS(=O)(=O)c2ccc(Br)cc2)c1)N(C)C (stereo not given) | -18.1% (inactive) | – |
| O=C(CSc1nc(Nc2ccc(F)c(F)c2)c2ccccc2n1)c1ccc(Cl)cc1 | -0.95% (inactive) | – |
| COc1ccc(OCCCn2cccc2/C=C2/C(=N)N3OC(C)=CC3=NC2=O)cc1 | 6.24% (inactive) | – |
| CCCN(CCC)CCNC(=O)Cn1cnc2sc(C)c(S(=O)(=O)N3CCC(C)CC3)c2c1=O | -0.546% (inactive) | – |
| CC(C)=C1C2CCC1C1C(=O)N(NC(=O)c3ccco3)C(=O)C21 (stereo not given) | 5.25% (inactive) | – |
| Cc1nn(C(=O)c2ccoc2C)c(N)c1-c1ccccc1 | 0.165% (inactive) | – |
| COc1ccccc1CNC(=O)C(=O)NCC(c1ccco1)S(=O)(=O)c1ccc(F)cc1 (stereo not given) | – | 10 µM (active) |
| COc1ccc(C(=O)COC(=O)CCCC(=O)Nc2cc(C(F)(F)F)ccc2Cl)cc1 | -11.9% (inactive) | – |
| COc1ccc(NC(=O)CCCc2nnc3n(CCC(C)C)c(=O)c4sccc4n23)c(OC)c1 | 4.6% (inactive) | – |
